Bioassay records from PubChem BioAssay.
ATXN2 expr inh: Primary qHTS for Inhibitors of ATXN expression; hit rate 0.72% among 360,000; Potency, µM (highest dose often 57 µM), actives largely listed as inhibitors; HEK-293 ATXN2-luciferase reporter, luminescence, 24 h; note: nearly all actives have a fitted effect of over 55% in size
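qHTS (up to 57 uM final) was run with 24 h compound exposure of reporter cells at 37 °C. Each well was multiplexed: SteadyGlo luminescence measured ATXN2-luciferase expression after a fluorogenic Gly-Phe-AFC viability readout (25 uM final).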
DT40 TDP1 no CPT: qHTS for Inhibitors of human tyrosyl-DNA phosphodiesterase 1 (TDP1): qHTS in cells in absence of CPT | DT40 Tdp1-/- hTDP1 cells, no CPT, ATP luminescence, 48 h | Potency, µM (highest dose often 46.2 µM), usual class: inhibitors | hit rate 15% among 420,000; note: nearly all actives have a fitted effect of over 55% in size
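Cells were dispensed at 400 per well, compounds added by pin tool, plates incubated ≥48 hr at 37 °C, then CellTiter-Glo added for 30 min at room temperature before luminescence reading. Line: DT40 Tdp1-/- complemented with hTDP1; camptothecin omitted.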
TGFb SMAD3 inh: qHTS for Inhibitors of TGF-b | HepG2 CAGA-GFP TGF-b/SMAD3 reporter, GFP fluorescence, 18 h; TGF-beta stimulated, 500 pg/mL final | Potency, µM (series often up to 46.1 µM), usual class: inhibitors | hit rate 1.2% among 410,000 | AID 588855, 2011; note: nearly all actives have a fitted effect of over 65% in size
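First, reporter cells (HEPG2 CAGA-GFP) rested 2 h at 37 degrees C. Next, compounds were pinned in and TGF-beta added to 500 pg/mL final. After 18 h, GFP was imaged per cell and summed per well.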
HepG2 tox-1: qHTS for Inhibitors of TGF-b: Cytotox Counterscreen; hit rate 0.76% among 410,000; AID 588856, 2011; Potency, µM (highest dose often 46.1 µM), usual class: cytotoxic; HepG2 CAGA-GFP viability, ATP luminescence, 18 h
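CellTiter-Glo luminescence gave cytotoxicity after 18 hours at 37 degrees C. The cells were HepG2 CAGA-GFP in 1% FBS DMEM, stimulated with 500 pg/mL TGF-beta after compound addition. %Activity was normalised to no-cell wells (complete cell-killing) and DMSO (no toxicity), and curves were fitted and classified.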
TDP1 cell CPT: qHTS for Inhibitors of human tyrosyl-DNA phosphodiesterase 1 (TDP1): qHTS in cells in presence of CPT; chicken DT40 Tdp1-/-;hTDP1 cells + 20 nM CPT, ATP luminescence, 48 h; Potency, µM (titrated, usually from 46.2 µM), usual class: inhibitors; hit rate 12% among 420,000; note: nearly all actives have a fitted effect of over 55% in size
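Cell growth measured by CellTiter-Glo luminescence after a minimum 48 h, 37 C compound exposure with 20 nM CPT in Tdp1-knockout DT40 cells stably expressing hTDP1, seeded 400/well; qHTS titration format.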
ATXN viability: Viability Counterscreen for Primary qHTS for Inhibitors of ATXN expression; S2 cells (HEK-293 line with an ATXN2-luciferase reporter) viability, CellTiter-Fluor protease fluorescence, 24 h; Potency, µM (top dose mostly 56.7 µM), hits mostly cytotoxic; hit rate 0.49% among 400,000; note: nearly all actives have a fitted effect of over 40% in size
TGFb confirm: qHTS for Inhibitors of TGF-b: Confirmation of Cherry Picks. HepG2 CAGA-GFP TGF-b reporter, GFP fluorescence, 18 h; cells stimulated with TGF-beta, 500 pg/mL. Potency, µM (series often up to 46.1 µM), usual class: inhibitors. shares compounds with TGFb SMAD3 inh. hit rate 63% among 1,600; note: nearly all actives have a fitted effect of over 65% in size
HepG2 tox-2: qHTS for Inhibitors of TGF-b: Cytotox Counterscreen for Cherry Picks. shares compounds with TGFb SMAD3 inh. HepG2 CAGA-GFP viability, ATP luminescence, 18 h; cells stimulated with TGF-beta, 500 pg/mL. Potency, µM (top dose mostly 46.1 µM), actives largely listed as inhibitors. hit rate 27% among 1,600. AID 720535, 2013; note: nearly all actives have a fitted effect of over 70% in size
TGFb CCL64 inh: qHTS for Inhibitors of TGF-b: CCL64 Cells Orthogonal Assay for Cherry Picks; shares compounds with TGFb SMAD3 inh; CCL64 CAGA-GFP reporter, TGF-b stimulated, GFP fluorescence, 18 h; Potency, µM (highest dose often 46.1 µM), most hits filed as inhibitors; hit rate 41% among 1,600; AID 720536, 2013; note: nearly all actives have a fitted effect of over 65% in size
COP TGFb inh: qHTS for Inhibitors of TGF-b: Hit Validation in HepG2 Cells using COP promoter. shares compounds with TGFb SMAD3 inh. HepG2 COP-GFP TGF-b reporter, GFP fluorescence, 18 h; cells stimulated by added recombinant TGF-beta. Potency, µM (series often up to 46.1 µM), hits mostly inhibitors. hit rate 3% among 1,600. AID 720537, 2013; note: nearly all actives have a fitted effect of over 70% in size
Each line names hits and unclear results; the compound was inactive in the other large screens (follow-up assays come after a bar, where shown). Only some compounds are listed: those with a hit (about 17% of all), similar ones and a draw of the others. Calls come from the whole dose curve; as a rule, active = well fitted curve in the direction sought with a large enough effect; inconclusive = small, poorly fitted or top-dose-only effect, or another doubt; inactive = no such curve, though single readings can be large; an effect the other way counts as inactive or inconclusive.

CCOc1ccccc1CNC(=O)CN1C(=O)CCCc2ccccc21	DT40 TDP1 no CPT inconclusive, TDP1 cell CPT inconclusive (no result: ATXN2 expr inh, ATXN viability)
Cc1cccn2c(NCc3ccc4c(c3)OCO4)c(-c3ccc(O)cc3)nc12	none
COc1ccc(NC(=O)c2ccccc2NC(=O)C2CCCCC2C(=O)O)cc1 (centres undefined)	DT40 TDP1 no CPT inconclusive
CC(C)C1COc2cc3oc(=O)ccc3cc2O1 (centres undefined)	none (no result: ATXN2 expr inh, TGFb SMAD3 inh, HepG2 tox-1, ATXN viability)
COc1cc(/C=c2\sc3n(c2=O)CCCN=3)ccc1O	none
COC(=O)c1[nH]c2c(c1C)C(=O)CC(c1ccccc1)C2 (centres undefined)	DT40 TDP1 no CPT 1.3µM, TGFb SMAD3 inh inconclusive, TDP1 cell CPT 1.3µM, ATXN viability inconclusive | TGFb confirm inconclusive | HepG2 tox-2 inactive | TGFb CCL64 inh inconclusive | COP TGFb inh inactive
C=C(C)COc1ccc(-c2[nH]ncc2-c2ccc(OC)cc2)c(O)c1	DT40 TDP1 no CPT inconclusive, TGFb SMAD3 inh 8.9µM, TDP1 cell CPT inconclusive, ATXN viability inconclusive (no result: ATXN2 expr inh) | TGFb confirm inconclusive | HepG2 tox-2 inconclusive | TGFb CCL64 inh 23µM | COP TGFb inh inconclusive
O=C(Nc1ccc(Cl)cc1)C1CCN(c2nc3ccccc3nc2C(F)(F)F)CC1	TDP1 cell CPT inconclusive
O=C(O)c1cccc(Nc2ncnc3scc(-c4ccccc4)c23)c1	DT40 TDP1 no CPT inconclusive, TDP1 cell CPT inconclusive
OCc1ccc(O)c2ncccc12	ATXN2 expr inh inconclusive, DT40 TDP1 no CPT 5.2µM, TGFb SMAD3 inh 13µM, TDP1 cell CPT 5.2µM | TGFb confirm 6.5µM | HepG2 tox-2 inconclusive | TGFb CCL64 inh inconclusive | COP TGFb inh inactive
CCS(=O)(=O)c1ncc(N(Cc2ccccc2)Cc2ccco2)c(C(=O)Nc2cccc(Cl)c2C)n1	DT40 TDP1 no CPT inconclusive, TDP1 cell CPT inconclusive
COc1ccccc1CNC(=O)C(Cc1c[nH]c2ccccc12)NC(=O)OCc1ccccc1 (centres undefined)	DT40 TDP1 no CPT 18µM, TGFb SMAD3 inh 11µM, TDP1 cell CPT inconclusive, ATXN viability inconclusive | TGFb confirm inconclusive | HepG2 tox-2 inconclusive | TGFb CCL64 inh inconclusive | COP TGFb inh inactive
CNc1ccnc(-c2ccccc2C)n1	none (no result: ATXN2 expr inh, TGFb SMAD3 inh, HepG2 tox-1, ATXN viability)
CCOC(=O)/C(C#N)=C/c1c(N2CCN(c3cccc(Cl)c3)CC2)nc2c(C)cccn2c1=O	DT40 TDP1 no CPT inconclusive, TDP1 cell CPT inconclusive
CC(NC(=O)COC(=O)C1=COCCO1)C12CC3CC(CC(C3)C1)C2 (centres undefined)	none
Cn1cc([N+](=O)[O-])c(C(=O)Nc2ccc3nc(-c4ccccc4)[nH]c3c2)n1	DT40 TDP1 no CPT 18µM, TGFb SMAD3 inh 7.9µM, TDP1 cell CPT inconclusive | TGFb confirm 6.5µM | HepG2 tox-2 inconclusive | TGFb CCL64 inh inactive | COP TGFb inh inactive
Cc1ccc(C(=O)N(Cc2cc3cccc(C)c3nc2N(C)C)CC2CCCO2)cc1 (centres undefined)	none (no result: ATXN2 expr inh, TGFb SMAD3 inh, HepG2 tox-1)
Cc1c(C(=O)OCC(C)C)[nH]c2c1C(=O)CC(c1ccco1)C2 (centres undefined)	DT40 TDP1 no CPT 0.82µM, TGFb SMAD3 inh inconclusive, TDP1 cell CPT 0.82µM, ATXN viability inconclusive | TGFb confirm 9.2µM | HepG2 tox-2 inactive | TGFb CCL64 inh 8.2µM | COP TGFb inh inactive
COCOCCn1cc(CN2CCS(=O)(=O)N(Cc3ccc(-c4ccc(F)nc4)cc3)C(C)C2=O)nn1 (centres undefined)	none
Nc1nc2c(ncn2[C@@H]2O[C@H](CNCc3cnc(N4CCOCC4)s3)[C@@H](O)[C@H]2O)c(=O)[nH]1	none
Oc1c(N=Nc2nn[nH]n2)ccc2ccccc12	DT40 TDP1 no CPT 16µM, TGFb SMAD3 inh 4.5µM, HepG2 tox-1 5.6µM, TDP1 cell CPT 16µM, ATXN viability 22µM | TGFb confirm 7.3µM | HepG2 tox-2 15µM | TGFb CCL64 inh 21µM | COP TGFb inh inconclusive
Cc1ccc(NC(=O)c2ccccc2NS(=O)(=O)c2ccc(Cl)s2)cc1S(=O)(=O)N1CCOCC1	ATXN2 expr inh inconclusive, DT40 TDP1 no CPT 12µM, TGFb SMAD3 inh inconclusive, TDP1 cell CPT 13µM, ATXN viability inconclusive | TGFb confirm 13µM | HepG2 tox-2 inconclusive | TGFb CCL64 inh 8.2µM | COP TGFb inh inactive
C=C1C2=C(C(=O)N1OC)[C@@H](O)[C@@](C)(O)[C@@H](CCCCC)O2	DT40 TDP1 no CPT 13µM, TGFb SMAD3 inh 13µM, TDP1 cell CPT 15µM, ATXN viability inconclusive | TGFb confirm inconclusive | HepG2 tox-2 inactive | TGFb CCL64 inh inactive | COP TGFb inh inactive
O=C(CSc1nnc(COc2cccc3cccnc23)o1)N1CCc2ccccc21	DT40 TDP1 no CPT 2.3µM, TGFb SMAD3 inh inconclusive, TDP1 cell CPT 2.1µM | TGFb confirm inconclusive | HepG2 tox-2 inconclusive | TGFb CCL64 inh inactive | COP TGFb inh inactive
CC(C)NC[C@H](O)COc1ccc(CC(N)=O)cc1	none
CN(Cc1ccccc1)S(=O)(=O)c1ccc(NC(=S)NC(=O)C2CCCCC2)cc1	DT40 TDP1 no CPT 15µM, TGFb SMAD3 inh 13µM, TDP1 cell CPT 12µM | TGFb confirm 33µM | HepG2 tox-2 inconclusive | TGFb CCL64 inh inactive | COP TGFb inh inactive
